Screening data from PubChem BioAssay.
Only some compounds are listed: those with a hit (about 0.84% of all), similar ones and a draw of the others.
PPARg SRC-2 ag: promotes SRC-2 coactivator recruitment by human PPARgamma. actives 0.34% (n = 200,000). activation, % at 8 µM. P37231. PPARgamma LBD-SRC-2 recruitment, biochemical; in the data active = activation above about 22%;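 note: 0% = vehicle and 100% = reference agonist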
Target sequence (P37231 whole entry, looked up, the tested form may be a part): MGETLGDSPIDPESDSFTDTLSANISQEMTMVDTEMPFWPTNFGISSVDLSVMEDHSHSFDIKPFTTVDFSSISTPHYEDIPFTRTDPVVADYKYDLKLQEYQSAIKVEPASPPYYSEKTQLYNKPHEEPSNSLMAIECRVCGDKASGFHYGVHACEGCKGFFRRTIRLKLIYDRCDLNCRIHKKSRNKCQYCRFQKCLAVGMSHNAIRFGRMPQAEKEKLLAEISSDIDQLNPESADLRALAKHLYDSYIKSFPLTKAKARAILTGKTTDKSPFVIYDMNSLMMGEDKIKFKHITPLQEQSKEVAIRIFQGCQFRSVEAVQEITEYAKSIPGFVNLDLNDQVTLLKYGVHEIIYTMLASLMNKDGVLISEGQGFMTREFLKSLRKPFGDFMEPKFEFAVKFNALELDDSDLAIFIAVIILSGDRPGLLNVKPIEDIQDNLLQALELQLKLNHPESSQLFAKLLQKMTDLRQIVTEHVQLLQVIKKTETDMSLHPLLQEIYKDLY
SRC2 TRFRET art: TR-FRET artefact, counter-screen to PPARgamma/SRC-2 agonist assay; actives 0.4% (n = 200,000); TR-FRET ratio at 8 µM; AID 1049; active compounds read high
SRC3 TRFRET art: flags TR-FRET format artefacts in PPARgamma SRC-3 recruitment agonist screen | TR-FRET artefact counter-screen, PPARgamma/SRC-3 format; active compounds read high | TR-FRET ratio at 8 µM | actives 0.39% (n = 99,000)
PPARg SRC-3 ag: agonists of human PPARgamma SRC-3 coactivator recruitment | P37231 | biochemical PPARgamma/SRC-3 coactivator recruitment assay | activation, % at 8 µM | actives 0.26% (n = 200,000) | AID 731; in the data active = activation above about 23%;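 note: 0% = DMSO and 100% = reference agonist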
SRC1 TRFRET art: flags TR-FRET format artefacts in PPARgamma SRC-1 recruitment agonist screen. TR-FRET detection artefact counter-screen, emission ratio; active compounds read high. TR-FRET ratio at 8 µM. actives 0.34% (n = 99,000). AID 1051; in the data active = TR-FRET ratio above about 2300
PPARg SRC-1 ag: agonists of human PPARgamma SRC-1 coactivator recruitment. activation, % at 8 µM. P37231. actives 0.41% (n = 200,000). PPARgamma-SRC-1 coactivator recruitment biochemical assay; in the data active = activation above about 19%;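 note: 0% = DMSO and 100% = reference agonist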
The depositor's hits bear a star; / = no result given. Cut-off read from the data, not from the text of the source, unless noted: active = TR-FRET ratio above about 2000; inactive = the rest.

SMILES	PPARg SRC-2 ag	SRC2 TRFRET art	SRC3 TRFRET art	PPARg SRC-3 ag	SRC1 TRFRET art	PPARg SRC-1 ag
O=C(COC(=O)c1ccc(Cl)c(S(=O)(=O)N2CCc3ccccc3C2)c1)Nc1ncc(Cl)cc1Cl	-1	1932	2156*	9	2306	9
Cc1nc(SCc2nc3ccccc3[nH]2)c2oc3ccccc3c2n1	3	1383	/	-10	/	3
O=c1c2oc3ccccc3c2ncn1Cc1cccc(Cl)c1	-2	1416	1540	0	1630	3
CNc1nc(-c2c[nH]c3ccccc23)cs1	6	1433	/	14	/	5
COC(=O)c1ccc2nc(NC(=O)C(C)(C)C)sc2c1	2	1681	1523	5	1915	1
O=C(CCCCCn1c(=S)[nH]c2ccc(N3CCOCC3)cc2c1=O)NCc1ccccc1Cl	9	1729	3063*	13	1939	7
CCOC(=O)c1sc(=NC(=O)CCSc2ccccc2)n(C)c1C	-4	1413	2393*	6	2065	6
CCOC(=O)c1ccccc1NC(=O)c1cn(-c2ccc(C)c(C)c2)c(=O)c2ccccc12	130*	3144*	1904	9	1817	-1
Cc1onc(-c2ccccc2Cl)c1C(=O)Nc1nn[nH]n1	5	1475	1461	-5	1628	0
COc1ccccc1C(=O)Nc1cccc(-c2cn3ccsc3n2)c1	6	1580	/	28*	/	3
N#Cc1c(-c2ccccc2)cc(-c2ccccc2)nc1Br	-3	1449	2095*	20	1479	7
CC(C)C(C)(C#N)NC(=O)CSc1nc2scc(-c3ccco3)c2c(=O)n1-c1ccccc1 (stereo not drawn)	18	2013*	/	4	/	6
Cn1c(=O)cc(SCC(=O)NCCC2=CCCCC2)c2ccc(Cl)cc21	-6	1438	1608	0	1403	-4
CCn1c(=O)cc(OCC(=O)Nc2cccc(C)n2)c2ccccc21	6	1437	/	-8	/	-2
Cc1ccc2nc3sc(C(=O)NCc4ccco4)c(N)c3cc2c1	15	1592	/	18	/	10
COc1ccc(-c2ccc(SCC(=O)c3cccs3)nn2)cc1	14	1638	2137*	4	2310	-6
CSCCC(NS(=O)(=O)c1ccc(C)c(C(=O)O)c1)C(=O)O (stereo not drawn)	-6	1491	1567	-3	1662	0
Cc1cc(C)n(-c2nc(SCC(=O)Nc3nccs3)c3c4c(sc3n2)COC(C)(C)C4)n1	5	1687	/	5	/	19*
CCOc1cc(/C=N/NC(=O)c2ccc(O)cc2)ccc1Oc1nc(Cl)ncc1F	9	1608	1632	5	2558*	13
Cc1cccc(NC(=O)c2sc3nc(-c4ccc(F)cc4)cn3c2C)n1	-2	1617	/	-4	/	36*
CCOc1ccc(CCNC(=O)COc2cc(=O)n(C)c3ccccc23)cc1OCC	-10	1368	1439	-5	1630	-8
Cc1cc(N2C(=O)C(O)=C(C(=O)c3ccco3)C2c2ccc(O)cc2)no1 (stereo not drawn)	8	1340	/	-11	/	0
C=CCOc1cccc(C2C(C(=O)c3ccc(C)o3)=C(O)C(=O)N2Cc2ccncc2)c1 (stereo not drawn)	16	2037*	/	23	/	13
O=C1c2cccc(OCC(=O)N3CCCc4ccccc43)c2CCN1Cc1ccccc1	1	1628	1467	-3	1537	24*
CSc1ncccc1C(=O)OCC(=O)c1ccccc1Br	0	1616	1555	-2	1823	-5
SMILES	PPARg SRC-2 ag	SRC2 TRFRET art	SRC3 TRFRET art	PPARg SRC-3 ag	SRC1 TRFRET art	PPARg SRC-1 ag
O=C(CSc1nnc2c3ccccc3c3ccccc3c2n1)Nc1ccccc1	6	1585	/	13	/	64*
COCCNc1oc(-c2cccs2)nc1S(=O)(=O)c1ccc(C)cc1	-4	1626	1609	5	1747	4
COc1cccc(NC(=O)Cc2nc(-c3ccccc3)sc2-c2ccc(C)cc2)c1	-6	2590*	3358*	3	3241*	2
CCc1ccc2c(c1)cc(CN(C(=S)Nc1ccc(Cl)cc1)C1CC1)c1nnnn12	-4	1566	/	1	/	48*
O=C(COc1ccc(S(=O)(=O)N2CCCC2)cc1)NCC1CCCO1 (stereo not drawn)	9	1695	1857	6	1917	4
Cc1cc(Cl)ccc1OCC(=O)NCCCN1CCOCC1	-7	1601	/	-20	/	1
